{"source": "PubChem BioAssay AID588727", "about": "(Southern Research Specialized Biocontainment Screening …, 2011)", "assay": "inhibitors of VEEV TC-83 cytopathic effect, confirmation, Vero cells (AID 588727)", "settings": "VEEV TC-83 cytopathic effect inhibition, at 20 µM", "key": {"[1]": {"settings": "measured here: 10K pilot screen inhibition, stronger effect = higher value"}, "[2]": {"settings": "stronger effect = higher value unless noted"}}, "note": "Screen size: about 350,000 compounds; about 450 (0.13%) were called active. The rule behind the calls is not given here. Not all results are given here. Entries with a potency or affinity are not part of this list."}
{"compound": "O=c1[nH]c(CSc2ncccn2)nc2c1cnn2-c1ccccc1", "values": [{"measurement": "inhibition", "setting": "stronger effect = higher value", "value": "5.59% (inactive)"}, {"measurement": "inhibition", "setting": "[1]", "value": 3.44, "unit": "%"}]}
{"compound": "c1ccc(-n2ncc3c2ncn2nc(CSc4nc5ccccc5s4)nc32)cc1", "values": [{"measurement": "inhibition", "setting": "[2]", "value": "inactive"}]}
{"compound": "CCc1ccc(OCC(=O)Nc2nnc(-c3ccco3)s2)cc1", "values": [{"measurement": "inhibition", "setting": "[2]", "value": "0.88% (inactive)"}]}
{"compound": "Cc1ccc(-n2ncc3c(NCc4cccnc4)ncnc32)c(C)c1", "values": [{"measurement": "inhibition", "setting": "[2]", "value": "1.66% (inactive)"}]}
{"compound": "CSc1ncnc2c1cnn2-c1ccc(C)cc1C", "values": [{"measurement": "inhibition", "setting": "[2]", "value": "8.17% (inactive)"}]}
{"compound": "Cc1ccc(-n2ncc3c(NCc4ccccn4)ncnc32)c(C)c1", "values": [{"measurement": "inhibition", "setting": "[2]", "value": "1.72% (inactive)"}]}
{"compound": "Fc1ccc(-n2ncc3c(SCc4cccnc4)ncnc32)cc1", "values": [{"measurement": "inhibition", "setting": "[2]", "value": "3.59% (inactive)"}]}
{"compound": "COc1ccc(C(C(=O)NCC2CCCO2)N(Cc2ccc(F)cc2)C(=O)CNC(=O)c2ccco2)cc1OC", "note": "(configuration not stated)", "values": [{"measurement": "inhibition", "setting": "[2]", "value": "1.15% (inactive)"}]}
{"compound": "Cc1cc(O)ccc1N1C(=O)c2cccc3cc([N+](=O)[O-])cc(c23)C1=O", "values": [{"measurement": "inhibition", "setting": "[2]", "value": "inactive"}]}
{"compound": "O=C1c2cccc3cc([N+](=O)[O-])cc(c23)C(=O)N1c1nncs1", "values": [{"measurement": "inhibition", "setting": "[2]", "value": "inactive"}]}
{"compound": "Cc1ccc(C)c(OCc2cc(C(=O)N3CCN(c4ccccc4C)CC3C)no2)c1", "note": "(configuration not stated)", "values": [{"measurement": "inhibition", "setting": "[2]", "value": "4.26% (inactive)"}]}
{"compound": "Cc1cc(C(=O)N(Cc2nnc(-c3ccc(Cl)cc3)o2)C(C)C)c2ccccc2n1", "values": [{"measurement": "inhibition", "setting": "[2]", "value": "8.49% (inactive)"}]}
{"compound": "c1ccc(-c2cnnc(-c3ccccn3)n2)cc1", "values": [{"measurement": "inhibition", "setting": "[2]", "value": "2.25% (inactive)"}]}
{"compound": "c1ccc(-c2nc(-c3ccccn3)no2)cc1", "values": [{"measurement": "inhibition", "setting": "[2]", "value": "inactive"}]}
{"compound": "CCCCn1c(N)c(N(CCC(C)C)C(=O)CSc2nnc3ccccn23)c(=O)[nH]c1=O", "values": [{"measurement": "inhibition", "setting": "[2]", "value": "0.96% (inactive)"}]}
{"compound": "CN(C)CCCNC(=O)/C=C/c1ccc2c(c1)OCO2", "values": [{"measurement": "inhibition", "setting": "stronger effect = higher value", "value": "0.85% (inactive)"}, {"measurement": "inhibition", "setting": "[1]", "value": 1.09, "unit": "%"}]}
{"compound": "COCCCNC(=O)/C=C/c1ccc(Cl)cc1", "values": [{"measurement": "inhibition", "setting": "[2]", "value": "inactive"}]}
{"compound": "Cc1cc(-c2nnc(CCC(=O)NC(C)c3ccc(F)cc3)o2)no1", "note": "(configuration not stated)", "values": [{"measurement": "inhibition", "setting": "stronger effect = higher value", "value": "0.09% (inactive)"}, {"measurement": "inhibition", "setting": "[1]", "value": 1.8, "unit": "%"}]}
{"compound": "Nc1nnc(SCC(=O)OCC(=O)Nc2ccc(Br)cc2F)s1", "values": [{"measurement": "inhibition", "setting": "[2]", "value": "1.19% (inactive)"}]}
{"compound": "COc1ccc(S(=O)(=O)N2CCOCC2)cc1C(=O)NCc1ccccc1CN1CCCC1", "values": [{"measurement": "inhibition", "setting": "[2]", "value": "0.08% (inactive)"}]}
{"compound": "CCc1ccc(-c2nc(CSCC(=O)NCCCN3CCCC3=O)c(C)o2)cc1", "values": [{"measurement": "inhibition", "setting": "[2]", "value": "3.51% (inactive)"}]}
{"compound": "O=C1N=C(N2CCCCC2)S/C1=C\\c1ccccc1F", "values": [{"measurement": "inhibition", "setting": "[2]", "value": "0.16% (inactive)"}]}
{"compound": "CCCOc1ccccc1/C=C1\\SC(N)=NC1=O", "values": [{"measurement": "inhibition", "setting": "[2]", "value": "2.5% (inactive)"}]}
{"compound": "CCOC(=O)C1CCCN(c2oc(-c3ccc(OC)cc3)nc2C#N)C1", "note": "(configuration not stated)", "values": [{"measurement": "inhibition", "setting": "[2]", "value": "2.16% (inactive)"}]}
{"compound": "O=C(COC(=O)COc1ccccc1)NCCc1ccccc1", "values": [{"measurement": "inhibition", "setting": "[2]", "value": "0.2% (inactive)"}]}
{"compound": "CCC(=NC(C)c1ccccc1)c1c(O)[nH]c(=O)[nH]c1=O", "note": "(configuration not stated)", "values": [{"measurement": "inhibition", "setting": "[2]", "value": "1.39% (inactive)"}]}
{"compound": "C=CCSc1nc2ccccc2n1C(=O)/C=C/c1cc(OC)c(OC)c(OC)c1", "values": [{"measurement": "inhibition", "setting": "[2]", "value": "2.65% (inactive)"}]}
{"compound": "CCn1c(SCC(=O)N/N=C/c2ccc(OC)c(OC)c2)nc2ccccc21", "values": [{"measurement": "inhibition", "setting": "stronger effect = higher value", "value": "4.2% (inactive)"}, {"measurement": "inhibition", "setting": "[1]", "value": 2.22, "unit": "%"}]}
